# According to PubChem BioAssay (NCI):
# This is part of a sample that, as a whole, favours compounds with a hit. Of some 83,000 tested, about 20% had one in any assay.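 Note: values are percent growth. 100 is the growth of untreated cells, values between 100 and 0 indicate rising inhibition; between -100 and 0 indicates cell death.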 A number with no mark means an inactive call. Calls of active or inactive are those of the source. How the source made its calls: active means growth percent below 10; inactive means the rest.
# Test system: MDA-MB-435 melanoma
# Experiment: NCI-60 one-dose screen, 48 h (100 = growth as untreated, 0 = no growth, -100 = all killed)
# Conditions: 10 µM unless noted
row,Compound,growth
1,Nc1nc(N)nc(N2CCCCC2)n1,115%
2,O=C1NCC2CCCC1C2 (configuration not stated),112%
3,Cc1cc(CO)c(O)c(CO)c1,106%
4,C#CC(O)c1ccccc1 (configuration not stated),108%
5,COc1ccc(Br)c(C=O)c1,49.8%
6,COC(c1ccc2c(c1)OCO2)C(C)Br (configuration not stated),90%
7,O=[N+]([O-])c1ccc(-c2nc(N(CCO)CCO)c3ccccc3n2)o1,-85.5% (active)
8,O=Cc1ccc(Cl)c(Cl)c1,110%
9,CCC(C)C1CCC(O)CC1 (configuration not stated),103%
10,CC(C)c1ncc([N+](=O)[O-])n1C,136%
11,COc1ccc(/C=C\C(=O)/C=C/c2ccc(OC)cc2)cc1,-30.4% (active)
12,Nc1cc2c(cc1Cl)C(=O)c1ccccc1C2=O,90.1%
13,Cc1ccc(Cc2ccc(C)cc2)cc1,97.5%
14,N#C/C(=C\c1ccc2c(c1)OCO2)c1ccccc1,-1.53% (active)
15,CCOC(=O)c1c[nH][nH]c1=O,104%
16,CC(=O)c1cc(O)ccc1O,108%

row,Compound,growth
1,Nc1ccn(C2CC(N)C(CO)O2)c(=O)n1 (configuration not stated),83.6%
2,CNc1ccccc1C(N)=O,105%
3,Cn1c(=O)[nH]c2ccccc2c1=O,101%
4,CCOC(=O)C(C#N)=C1CCN(C)CC1,109%
5,NNC(=O)c1ccccc1N,114%
6,COC(CCCl)c1ccc(Cl)cc1 (configuration not stated),107%
7,C=CCC(OC(C)=O)c1ccc(OC)c(OC)c1 (configuration not stated),110%
8,CCN(CC)c1ccc2nc3ccc(N=Nc4ccc(N(C)C)cc4)cc3[n+](-c3ccccc3)c2c1,-87.3% (active)
9,c1ccc2[nH]c(Cc3nc4ccccc4[nH]3)nc2c1,101%
10,CC1=CC(=Nc2ccc(N(C)C)cc2)C=C(C)C1=O,75.7%
11,N#CCCN1C(=O)CCC1C(=O)O (configuration not stated),110%
12,Cc1nc(C)c(C(=O)O)cc1C(=O)O,110%
13,Clc1ccc(/C=C/c2ccccn2)cc1,105%
14,N#CC1(O)CCCCC1,99.3%
15,CCNc1ncnc2[nH]ncc12,102%
16,CC12CCC3c4ccc(O)cc4CCC3C1CCC2=O (configuration not stated),112%
